Source: PubChem (several laboratories)
An excerpt weighted towards active compounds, which were near 3.8% of everything screened.
Jurkat NFkB inh = inhibitors of induced NF-kB luciferase reporter, primary screen, TCR NF-kB activation inhibitor project, cell-based, luminescence, uHTS | Jurkat, PMA/ionomycin-induced NF-kB luciferase reporter | inhibition, % at 4 µM | hit rate 0.53% among 330,000; in the data active means inhibition above about 50%
Mdm2 MdmX PPI = inhibitors of human Mdm2-MdmX association, primary screen, cell-based, luminescence, split luciferase, SaOS-2, uHTS | SaOS-2 split-luciferase Mdm2/MdmX complementation | inhibition, % at 8 µM | Protein Mdm4 (Homo sapiens) + E3 ubiquitin-protein ligase Mdm2 (Homo sapiens), … | hit rate 3% among 330,000;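 active means inhibition of at least 50% at 8 µM in the primary screen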
Beta cell apopt = inhibitors of cytokine-induced beta cell apoptosis, primary screen, luminescence. INS-1E cytokine-induced death, ATP luminescence, 48 h; percent of positive-control rescue, neutral wells zero. protection from apoptosis, % (test concentration not listed). hit rate 0.8% among 300,000. AID 435005, 2010;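 active means Every replicate reaches about 75%, or at least half do and their mean reaches it too, limit read from the data; inconclusive means At least half of replicates reach the limit but their mean does not; inactive means Under half of replicates reach the limit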;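 further: 0% = cytokine-treated negative control wells and 100% = positive control rescue; higher means more ATP so stronger rescue from cytokine killing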
NTR1 ag = agonists of human NTR1, primary screen, imaging, U2OS cells, beta-arrestin-GFP, high content; NTR1-U2OS beta-arrestin-GFP spot imaging, agonist mode; AID 493036, 2011; hit rate 0.17% among 330,000; activation, % at 20 µM; Neurotensin receptor type 1 (Homo sapiens), P30989;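 active means activation at or above 40% of the spot to cytoplasm intensity ratio, with at least 20 cells analyzed; inconclusive means wells under 20 cells, flagged as cytotoxic or low count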;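 further: 0% = DMSO without peptide and 100% = 100 nM NTR1 peptide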
Target sequence (P30989 whole entry, looked up): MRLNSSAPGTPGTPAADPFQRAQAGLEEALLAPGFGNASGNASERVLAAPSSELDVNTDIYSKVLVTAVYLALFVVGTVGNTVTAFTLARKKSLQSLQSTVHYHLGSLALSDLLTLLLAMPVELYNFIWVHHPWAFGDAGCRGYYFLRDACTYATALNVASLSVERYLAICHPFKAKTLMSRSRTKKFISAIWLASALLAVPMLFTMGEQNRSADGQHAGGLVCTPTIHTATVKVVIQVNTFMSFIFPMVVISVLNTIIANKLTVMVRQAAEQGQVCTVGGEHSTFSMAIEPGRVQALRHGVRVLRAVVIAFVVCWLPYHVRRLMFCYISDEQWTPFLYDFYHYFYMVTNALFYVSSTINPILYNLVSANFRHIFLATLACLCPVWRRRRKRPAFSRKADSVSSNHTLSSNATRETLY
697 NFkB inh = inhibitors of PMA/ionomycin-induced NF-kB reporter, 697 cells, primary screen, B-cell NF-kB inhibitor project, cell-based, luminescence, uHTS. 697 B-cell NF-kB luciferase reporter, 16 h. inhibition, % at 4 µM. hit rate 0.33% among 330,000. AID 435022, 2010; in the data active means inhibition above about 35%
Bfl-1 A1 inh = caspase 3/7 activation in MEF A1-2A-BIM cells, primary screen, A1 inhibitor project, cell-based, luminescence, HTS | Caspase-Glo 3/7 luminescence, 3 h; percent of clofoctol response, vehicle zero | caspase activation, % (no concentration beside the values) | hit rate 0.066% among 330,000;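 active means over half of replicate activation scores above 10%, or exactly half above 10 with the replicate mean above 10; inconclusive means replicate mean below 10 yet half the replicates above 10; inactive means over half of replicates below 10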
Mdm2 MdmX conf = Mdm2-MdmX complex disruptors, retested hits, confirmation, luminescence, single concentration. shares compounds with Mdm2 MdmX PPI. inhibition, % at 8 µM. Mdm2-MdmX binding, luminescent assay. hit rate 55% among 10,000; in the data active means inhibition above about 40%
FLuc counter = full-length luciferase signal inhibition, confirmation, counter-screen for Mdm2/MdmX interaction inhibitor project, cell-based, single concentration, SaOS-2; AID 504607, 2011; shares compounds with Mdm2 MdmX PPI; inhibition, % at 8 µM; SaOS-2 full-length luciferase counterscreen, luminescence; hit rate 77% among 6,200;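 active means mean inhibition at 8 µM reaching about 37%, which flags the compound as non-specific, limit read from the data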;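 further: p53-null SaOS-2 cells with luciferase driven by a doxycycline-inducible promoter; compound on cells about two nights before reading with doxycycline added after day one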
Numbers without * were called inactive; u = inconclusive; x = no result given.

SMILES | Jurkat NFkB inh | Mdm2 MdmX PPI | Beta cell apopt | NTR1 ag | 697 NFkB inh | Bfl-1 A1 inh | Mdm2 MdmX conf | FLuc counter
O=C(N[C@@H]1C/C=C\C[C@@H](CC(=O)N(CCO)Cc2ccccc2)C(=O)NC[C@H](c2ccccc2)OC1=O)OCC1c2ccccc2-c2ccccc21 | 19 | 61* | 11 | 0 | -7 | 0 | 11 | x
N#Cc1nc(-c2ccc(OCc3ccc(Cl)cc3)cc2)oc1N1CCC(C(N)=O)CC1 | 6 | 5 | -4 | 3 | 0 | 0 | x | x
Cc1ccc(NC(=O)c2cnccn2)nc1 | -59 | 53* | 4 | 0 | -63 | -1 | -5 | x
CCCn1c(=O)c2[nH]c(-c3ccc(OCC(=O)Nc4ccc(C#N)cc4)cc3)nc2n(CCC)c1=O | 3 | 53* | 2 | 2 | 23 | -2 | 22 | x
CNC[C@H](CC1CCCCC1)NC[C@H](CO)NCCc1cccc(C(F)(F)F)c1 | 30 | 99* | 36 | 17 | 2 | 0 | 97* | 58*
CNC(=O)/C(C#N)=C1\SC(Cc2ccc(F)cc2)C(=O)N1c1ccccc1C (centres undefined) | -24 | 4 | 2 | -1 | -41 | 0 | x | x
CCCCN=C1NN=C(c2ccc3c(c2)OCCO3)CS1 | -34 | -39 | x | 2 | -74 | -4 | x | x
CCN1CCN(c2ccc(S(=O)(=O)N3CCCCC3)cc2NC(=O)/C=C/c2ccc(F)cc2)CC1 | 2 | 53* | 2 | 2 | -3 | 1 | 45* | 87*
Cc1ccc(C(=O)N2CCN3C(=O)c4ccccc4C23c2ccc(Cl)cc2)cc1 (centres undefined) | 24 | 21 | 3 | 1 | -8 | 0 | x | x
Cc1cc2c(cc1S(=O)(=O)N1CCN(c3ccc(Cl)cc3)CC1)OCCN2C | 21 | 85* | -7 | 1 | 1 | 0 | 4 | x
Cc1ccc(Cn2c(C(CO)Nc3nc(-c4ccc(F)cc4)cs3)nc3ccccc32)cc1 (centres undefined) | -4 | 60* | -4 | 15 | 9 | 3 | 29 | x
O=C(CC1CS(=O)(=O)CC1CC(=O)Nc1ccc2c(c1)OCCO2)Nc1ccc2c(c1)OCCO2 (centres undefined) | -51 | 63* | -4 | -1 | -85 | 0 | 77* | 90*
Cc1c(/C=N/Nc2nc3ccccc3[nH]2)c2ccccc2n1C | -15 | 93* | 117* | 6 | -71 | -1 | 48* | 71*
Cc1cc(C)cc(NC(=O)Cn2nnc(C(=O)NCc3ccc4c(c3)OCO4)c2N)c1 | 12 | 55* | 54 | 0 | 16 | 0 | 37 | 55*
Nc1ccc(C(=O)N/N=C\c2ccc(OC(=O)c3ccccc3Cl)cc2)cc1 | -4 | 25 | 2 | -1 | 4 | 1 | x | x
Cc1ccc(S(=O)(=O)NC(Cc2ccccc2)C(=O)NN)cc1 (centres undefined) | 6 | 15 | -6 | -2 | -4 | 0 | x | x
CC(OC(=O)CCCN=C1NS(=O)(=O)c2ccccc21)C(=O)Nc1ccccc1[N+](=O)[O-] (centres undefined) | 2 | 5 | x | -1 | -5 | 1 | x | x
COc1cc(O)cc2cc3c(c(O)c12)C(=O)CC(C)(O)O3 (centres undefined) | -10 | 57* | x | -3 | -9 | 0 | 53* | 60*
CC(C)(C)c1nc2ccccc2c2nnc(SCC(=O)Nc3nccs3)n12 | 37 | 68* | x | 1 | -57 | 1 | 60* | 50*
CC#CCN1c2ccccc2[C@]23C[C@@H](C(=O)OC)N(C(=O)NC4CCCCC4)C2=NC(C(=O)OC)=C(C(=O)OC)[C@H]13 | 11 | 16 | 1 | -1 | 0 | 0 | x | x
COC(=O)N1CCc2c(sc(NC(=O)C3=COCCO3)c2C#N)C1 | 43 | 56* | x | 4 | -53 | 1 | 75* | 66*
COc1cc(C(=O)N=c2sc3ccccc3n2C)cc(OC)c1OC | -15 | -20 | 6 | 3 | -38 | 0 | x | x
Cc1ccc(NC(=O)c2ccc3nsnc3c2)c(C)c1 | -69 | -33 | -5 | -1 | -94 | 2 | x | x
CCc1nnc(NC(=O)CSc2ccc(-c3ccc(F)cc3)nn2)s1 | 6 | -16 | 3 | 0 | 8 | 0 | x | x
Cc1ccc(N(C(=O)CNC(=O)c2ccco2)C(C(=O)NC2CCCCC2)c2cccnc2)cc1F (centres undefined) | -10 | -4 | -1 | 0 | 16 | 0 | x | x
SMILES | Jurkat NFkB inh | Mdm2 MdmX PPI | Beta cell apopt | NTR1 ag | 697 NFkB inh | Bfl-1 A1 inh | Mdm2 MdmX conf | FLuc counter
O=C(COC(=O)Cc1c[nH]c2ccccc12)NC1CCS(=O)(=O)C1 (centres undefined) | 22 | 17 | 2 | 1 | 19 | -1 | x | x
CCCNC(=O)c1ccc2c(=O)c(O)c(-c3ccc(OC)cc3)[nH]c2c1 | 0 | 50* | 0 | -5 | -24 | 0 | 14 | x
COc1ccc(-c2nnc3sc(-c4ccccn4)nn23)cc1 | -23 | -5 | 1 | 2 | -29 | 1 | x | x
N/C(=N\N=C/c1ccc(Br)cc1)N/N=C\c1ccc(Br)cc1 | 8 | 34 | 2 | 4 | 17 | 1 | x | x
CC(=O)c1sc(N/N=C\c2c(O)ccc3ccccc23)nc1C | -25 | -8 | 19 | 1 | -78 | -5 | x | x
CN(C)CCNC(=O)/C(=C/c1ccc(-c2ccc(Cl)cc2Cl)o1)NC(=O)c1ccccc1 | 7 | 100* | 99* | 12 | 15 | 0 | 100* | 26
Cc1ccc(NS(=O)(=O)c2ccc(C(=O)NNC(=O)c3ccccc3O)cc2)cc1 | 22 | 62* | 60 | 4 | -2 | 0 | 55* | 52*
COc1ccc(NC(=O)Cn2ncn3nc(-c4ccc(OC)cc4)cc3c2=O)cc1 | -9 | 80* | 9 | 6 | -11 | -1 | 20 | 90*
CC(Oc1ccccc1F)C(=O)Nc1ccc2ccccc2c1 (centres undefined) | -67 | 68* | -2 | 0 | -182 | -1 | 63* | 66*
Cc1cccc(N2Cc3ccc(Br)cc3C2)c1 | -42 | -41 | 2 | 1 | -61 | -1 | x | x
CN(C)S(=O)(=O)c1cccc(NC(=O)CSc2cccc3cccnc23)c1 | 3 | 97* | x | 16 | 3 | -1 | 49* | 17
O=c1[nH]c(CSc2ncnc3sc(-c4ccccc4)cc23)nc2ccccc12 | -3 | 87* | 28 | 32 | 3 | 0 | -12 | x
C#CCOCCOCCOCCNc1nc(N2CCN(C(=O)CCCCCCCCCCNC(=O)[C@H](CO)n3cc(CCCSC)nn3)CC2)nc(N2CCN(C(=O)CCCCCCCCCCNC(=O)[C@H](CCCCN)n3cc(C[C@@H](C)CC)nn3)CC2)n1 | 50 | 100* | 49 | 34 | -33 | -1 | 57* | 27
c1cn2c(NC3CCCCC3)c(-c3ccc(SC4CCCCC4)cc3)nc2cn1 | 10 | 37 | 0 | 13 | -17 | 1 | x | x
